Reference: PubChem BioAssay (NCATS)
Inconclusive results are not listed. The source made the active and inactive calls. Calls come from the whole dose curve; as a rule, active = well fitted inhibition curve with a large enough effect; inconclusive = small, poorly fitted or top-dose-only effect; inactive = flat fitted curve, though single readings scatter.

Tested on: astro (control astrocytes)
Assay: Drug repurposing screens with cells derived from glioblastoma tumor samples (AID 1345199); note: nearly all actives have a fitted effect of over 40% in size
Conditions: viability, ATP luminescence, 48 h; series mostly up to 45.9 µM; activity, negative = cell killing: at the top concentration
Experimental: CD133+ cells were isolated from GBM patient biopsies and cultured as neurospheres. Neurospheres from four patients were used to screen the NCATS pharmaceutical collection (NPC) library of approved drugs and bioactive compounds. […] The neurospheres were incubated with drugs for 48 hours in 1536-well format, then assayed with an ATP content cell viability assay. […] These hits were cherry picked to confirm activity in the four original GBM lines screened plus three other slower growing GMB lines (unable to yield enough cells for a full primary screen). Variable activities of the confirmed primary hits in the different GBM patient lines were observed. The patient line 206 responded to the greatest number of compounds and line 923 responded to the least amount of active compounds.
% is set by controls: 0 for no effect and ±100 for the full control effect; potency is the fitted concentration of half-maximal effect.

SMILES	activity, negative = cell killing	Potency
O=P(O)(O)OC(Cn1cncn1)(Cn1cncn1)c1ccc(F)cc1F	-12.2% (inactive)	
C=Cc1ccccc1	-4.84% (inactive)	
O=C(Nc1ccc(/C=C/c2ccc(NC(=O)c3cc(S(=O)(=O)O)c4cccnc4c3O)cc2S(=O)(=O)O)c(S(=O)(=O)O)c1)c1cc(S(=O)(=O)O)c2cccnc2c1O	-2.1% (inactive)	
CCC(=O)OCC(=O)[C@@]1(OC(=O)CC)[C@@H](C)C[C@H]2[C@@H]3CCC4=CC(=O)C=C[C@]4(C)[C@@]3(Cl)[C@@H](O)C[C@@]21C	-17.2% (inactive)	
c1ccc2c(CCC3CCNCC3)c[nH]c2c1	-20.7% (inactive)	
Cc1c(O)cc2c(c1C)O[C@](C)(CCC[C@H](C)CCC[C@H](C)CCCC(C)C)CC2	-4.16% (inactive)	
C/C(=C(\CCOC(=O)c1ccccc1)SS/C(CCOC(=O)c1ccccc1)=C(/C)N(C=O)Cc1cnc(C)nc1N)N(C=O)Cc1cnc(C)nc1N	-18.3% (inactive)	
CC(=O)O[C@H]1C[C@@H]2CC[C@@H]3[C@H](CC[C@@]4(C)[C@H]3C[C@H](N3CC[N+](C)(C)CC3)[C@@H]4OC(C)=O)[C@@]2(C)C[C@@H]1N1CC[N+](C)(C)CC1	-19.5% (inactive)	
CC(C)(C)CC(=O)OCC(=O)[C@@]12OC(C)(C)O[C@@H]1C[C@H]1[C@@H]3CCC4=CC(=O)C=C[C@]4(C)[C@@]3(F)[C@@H](O)C[C@@]12C	-21.9% (inactive)	
CCCOc1ccc2nc(NC(=O)OC)sc2c1		6.31 µM (active)
CO[C@H]1[C@@H](O)[C@H](N)[C@@H](O[C@H]2O[C@H]([C@H](C)N)CC[C@H]2N)[C@H](O)[C@@H]1N(C)C(=O)CN	4.47% (inactive)	
O=C1O[C@@H]2[C@@H](O)[C@H](O)O[C@@H]2[C@H]1O	-11.7% (inactive)	
CC(C(=O)O)c1ccc(C2CCCCC2)c2ccccc12 (stereo not given)	-11.8% (inactive)	
C=C[C@]1(C)C[C@@H](OC(=O)CO)[C@]2(C)[C@H](C)CC[C@]3(CCC(=O)[C@H]32)[C@@H](C)[C@@H]1O	-8.05% (inactive)	
O=S(=O)(O)Oc1ccc(C(c2ccc(OS(=O)(=O)O)cc2)c2ccccn2)cc1	9.94% (inactive)	
O=C[C@H](O)[C@@H](O)[C@H](O[C@H]1O[C@H](CO)[C@@H](O[C@H]2O[C@H](CO)[C@@H](O)[C@H](O)[C@H]2O)[C@H](O)[C@H]1O)[C@H](O)CO	-11.6% (inactive)	
CS(=O)(=O)NC(=O)CCC/C=C\C[C@H]1C(=O)C[C@@H](O)[C@@H]1/C=C/[C@H](O)COc1ccccc1	-17.5% (inactive)	
O=C1C(c2[nH]c3ccc(S(=O)(=O)O)cc3c2O)=Nc2ccc(S(=O)(=O)O)cc21		inactive
C[C@@H]1C[C@H]2C3C[C@H](F)C4=CC(=O)C=CC4(C)[C@@]3(F)[C@@H](O)CC2(C)[C@@]1(O)C(=O)COC(=O)C(C)(C)C (stereo not given in full)	-5.82% (inactive)	
CCC(CN)CC(C)CCNCC(O)CNCC(C)CC(CC)CN (stereo not given)	-4.63% (inactive)	

SMILES	activity, negative = cell killing	Potency
COc1cc2[nH]c(C)c(CCN3CCN(c4ccccc4)CC3)c2cc1OC	-15.3% (inactive)	
COC[C@H](c1ccc(C(F)(F)F)cc1)N1CCN(C2(C)CCN(C(=O)c3c(C)ncnc3C)CC2)C[C@H]1C	-14% (inactive)	
NNc1nnc(Cc2ccncc2)c2ccccc12	-14.2% (inactive)	
NCCC(=O)[N-][C@@H](Cc1cnc[nH]1)C(=O)O.[Zn]	-6.19% (inactive)	
CCCC(=O)N1CCCN(c2nc(N)c3cc(OC)c(OC)cc3n2)CC1	3.38% (inactive)	
Cc1ccc(/C(=C\CN2CCCC2)c2cccc(/C=C/C(=O)O)n2)cc1		22.4 µM (active)
CCN(CC)c1ccc(C(=C2C=CC(=[N+](CC)CC)C=C2)c2ccccc2)cc1		2 µM (active)
CCCCCCCCCCCCCCCC(=O)OC[C@@H](COP(=O)([O-])OCC[N+](C)(C)C)OC(=O)CCCCCCCCCCCCCCC	-10.4% (inactive)	
COCC1=C(C(=O)OC(C)OC(=O)OC(C)C)N2C(=O)[C@@H](NC(=O)/C(=N\OC)c3csc(N)n3)[C@H]2SC1 (stereo not given in full)		inactive
C[C@H](CSC(=O)c1ccccc1)C(=O)N1C[C@@H](Sc2ccccc2)C[C@H]1C(=O)O	-5.57% (inactive)	
NC(=O)C[C@@H](N)C(=O)O	3.86% (inactive)	
CCC(c1ccccc1)c1noc(CCN(CC)CC)n1 (stereo not given)	2.46% (inactive)	
O=C[C@H](O)[C@@H](O)[C@H](O)[C@H](O)CO	-4.09% (inactive)	
CCOC(=O)Nc1ccc2c(c1)N(C(=O)CN(C)C)c1ccccc1CC2	-23.8% [at 91.6 µM] (inactive)	
COc1ccc(CNCC(O)COc2ccc3[nH]c(=O)ccc3c2)cc1OC (stereo not given)	-8.7% (inactive)	
O=C(CCCN1CCC(n2c(=S)[nH]c3ccccc32)CC1)c1ccc(F)cc1	-20% (inactive)	
OCC(O)COc1ccc(Cl)cc1 (stereo not given)	10.3% (inactive)	
CN[C@@H]1CCc2[nH]c3ccc(C(N)=O)cc3c2C1	-1.37% (inactive)	
CS(=O)(=O)Nc1cc2occ(NC=O)c(=O)c2cc1Oc1ccccc1	0.876% (inactive)	
CCOC(=O)[C@H](CCc1ccccc1)N[C@@H](C)C(=O)N1CC2(C[C@H]1C(=O)O)SCCS2	-6.17% (inactive)	
